A selection: hits, their analogues and other compounds. The true share with any hit is near 8%.
HT1080NT lethal: kills 2HG-producing HT-1080-NT fibrosarcoma cells | HT-1080-NT fibrosarcoma viability, CellTiter-Glo ATP luminescence, 48 h | Potency, µM (highest dose often 46.1 µM), for inactives: top-dose activity, negative = less viability, hits mostly cytotoxic | 360,000 tested, 1.6% active | AID 686970;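 also: NT is the 2HG producing partner of a matched IDH1 knockdown line; 0% = DMSO-treated cells and -100% = media-only wells without cells; nearly all actives have a fitted effect of over 55% in size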
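HT-1080-NT fibrosarcoma cells (2HG-overproducing), 750 cells/well in RPMI with 5% FBS, dosed after 2 h and incubated 48 h at 37C. CellTiter-Glo luminescence normalized to DMSO and no-cell wells; concentration-response curves fitted and classed.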
KB-V1 cytotox: KB-V1 MDR subline cytotoxicity; Potency, µM (highest dose often 46.1 µM), actives largely listed as cytotoxic; 400,000 tested, 3.4% active; AID 1347076; KB-V1 MDR cells viability, CellTiter-Glo, 72 h; also: % is scaled to controls: 0 for no effect and ±100 for the full control effect; nearly all actives have a fitted effect of over 60% in size
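In this primary screen, KB-V1 cells overexpressing P-gp are incubated with library compounds (lowest to highest concentration) for 72 h at 37 degrees C before a luminescent ATP viability read.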
SW480 rerep: inducers of DNA re-replication in SW480 colon cancer cells; SW480 DNA re-replication, Hoechst DNA content imaging, 48 h; Potency, µM (top dose mostly 46.1 µM), for the others: at the highest dose re-replication activation, hits mostly activators; 340,000 tested, 1.8% active; AID 624297; also: % of control where 0% means no effect; nearly all actives have a fitted effect of over 55% in size
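First, 250 cells per well were seeded. Next, compound or vehicle (23 nL) was pinned in, plates sat 48 hr at 37 C. Finally Hoechst was added for 40 min before fluorescence scanning.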
KB-3-1 cytotox: KB-3-1 parental cell cytotoxicity; Potency, µM (top dose mostly 46.1 µM), usual class: cytotoxic; AID 1347075; 400,000 tested, 1.4% active; KB-3-1 viability, CellTiter-Glo ATP luminescence, 72 h; also: % is scaled to controls: 0 for no effect and ±100 for the full control effect; nearly all actives have a fitted effect of over 60% in size
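KB-3-1 cells, DMEM (no phenol red) + 10% FBS; compound by pin transfer, 72 h, 37 °C. Readout: CellTiter-Glo luminescence after 10 min. Data normalized, curve-fitted.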
HT1080 IDH1KD tx: kills HT-1080 cells with IDH1 knockdown; HT-1080 IDH1 knockdown viability, ATP luminescence, 48 h; Potency, µM (series often up to 46.1 µM), for inactives: top-dose activity, negative = toxicity, most hits filed as cytotoxic; 360,000 tested, 2% active; AID 686971;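 also: 0% = DMSO wells and -100% = cell-free medium wells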
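Luminescent ATP read-out (CellTiter-Glo, 10 min at room temperature) after 48 h compound exposure at 37 °C gave viability of IDH1-knockdown HT-1080 cells. Activity was normalised to DMSO and cell-free wells, then fitted as concentration-response curves.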
MCF10A rerep: induces DNA re-replication in MCF 10a normal breast cells; MCF 10A DNA re-replication, Hoechst nuclear intensity, 48 h; Potency, µM (highest dose often 46.1 µM), without a hit: at the top dose activity, positive = re-replication, most hits filed as activators; 350,000 tested, 2.9% active; AID 624296; also: % of control where 0% means no effect; nearly all actives have a fitted effect of over 50% in size
Starred values were filed as active, the others as inactive; i = inactive; u = inconclusive; x = no result given; [ ] = dose if it differs, or a comment. Calls follow the shape of the dose curve; as a rule, active = well fitted curve in the direction sought with a large enough effect; inconclusive = small, poorly fitted or top-dose-only effect, or another doubt; inactive = no such curve, though single readings can be large; an effect the other way counts as inactive or inconclusive. Potency is read from the fitted curve at half-maximal effect.

SMILES	HT1080NT lethal	KB-V1 cytotox	SW480 rerep	KB-3-1 cytotox	HT1080 IDH1KD tx	MCF10A rerep
COC(=O)c1cnn2c(C)c(Cc3c(C)cc(C)cc3C)c(C)nc12	x	i	x	i	x	x
CCO[C@H]1OC(C(=O)NCc2nc3ccccc3[nH]2)=C[C@@H](c2ccc(Br)cc2)[C@@H]1CCCO	u	i	7%	i	-28%	29%
CCc1c(C)[nH]n(-c2nc(-c3cccc([N+](=O)[O-])c3)cs2)c1=O	2%	16µM*	-5%	u	-1%	-3%
Nn1cc(-c2ccccc2)nc1SCC(=O)NCCc1ccccc1	-7%	23µM*	-4%	i	-15%	-2%
Cc1cc(C)c2cc3c(N)c(C(=O)N4CCc5ccccc5C4)sc3nc2c1	22%	i	3%	i	5%	-6%
COc1ccc2c(CNC3CCCC3)c(C(=O)O)n(Cc3ccccc3C)c2c1	x	i	x	i	x	x
C=CCCC(=O)Nc1nc(C)c(-c2csc(Nc3ccccc3OC)n2)s1	u	u	u	7.3µM*	16µM*	97%
Cc1c(C(=O)NCc2ccc(F)cc2)c(-c2ccccc2)nn1-c1ccccc1	-3%	i	-3%[9.22 µM]	i	-20%	u
Cc1ccc(-n2nnnc2SCc2nnc(-c3ccccc3Br)o2)cc1	0%	16µM*	23%	i	-8%	28%
CCCCNC(=O)C[C@@H]1C[C@@]2(C(=O)OCC)CCC=C2N(Cc2ccc3c(c2)OCO3)C1=O	6%	i	x	i	2%	x
Cc1ccc(CN2CCCCC2C(=O)Nc2ccc(Oc3cccnc3)cc2)o1 (centres undefined)	u	8.2µM*	16µM*	5.2µM*	-21%	15µM*
COC(=O)c1ccc(NC(=O)C(C)Sc2nc(=O)cc(N)n2CCc2ccccc2)cc1 (centres undefined)	x	i	x	u	x	x
CC1CC(C)CN(CCCNC(=O)c2csc3c2CCCC3)C1 (centres undefined)	-11%	16µM*	u	i	-8%	u
COc1ccc(/C=C/C(=O)N(CCC(N)=O)c2ccccc2)cc1S(=O)(=O)N1CCOCC1	8%	i	4.6µM*	i	2%	-1%
CCOC(=O)c1c2ccc(OCC(=O)NN)cc2n2ccccc12	-28%	i	-11%	u	u	16µM*
Cc1cc(C)cc(-n2c(SCC(=O)Nc3ccccc3)nc3c(oc4ccccc43)c2=O)c1	x	i	x	i	x	x
CCOc1ccc(NS(=O)(=O)c2ccc3c4c(cccc24)C(=O)N3)cc1	x	i	x	i	x	x
O.O.O.O.O.O.O.O=S(=O)([O-])[O-].[Co+2]	x	x	5%	x	x	7%
CCCCCCC#Cc1cncc(C(=O)NNC(=O)Nc2cc(Cl)cc(Cl)c2)c1	u	u	-50%	i	21µM*	-32%
CC1(C(=O)Nc2cccc3cccnc23)CCN1Cc1cccc2c1OCO2 (centres undefined)	6.5µM*	u	x	u	u	x
CC1(C)Cc2c(c(N3CCOCC3)nc3snc(NC(=O)c4ccccc4)c23)CO1	-1%	i	0%	i	7%	1%
CCOC(=O)c1[nH]c2ccc(Br)cc2c1NC(=O)CCN1CCCC(C)(C)C1	-12%	3.3µM*	u	i	-17%	u
CCOC(OCC)c1cn(Cc2ccc(C(=O)c3ccccc3)cc2)nn1	u	u	127%	18µM*	u	u
Cc1c(-c2cccc(Cl)c2)nc2ccccc2c1C(=O)OC/C(O)=C(\C#N)c1nc2ccccc2[nH]1	1%	i	u	u	2%	5.2µM*
CCOC(=O)C(C)Oc1cccc2c(=O)n(CC(=O)NCc3ccc4c(c3)OCO4)ccc12 (centres undefined)	u	7.3µM*	4.1µM*	6.5µM*	u	6.5µM*
SMILES	HT1080NT lethal	KB-V1 cytotox	SW480 rerep	KB-3-1 cytotox	HT1080 IDH1KD tx	MCF10A rerep
O=C(NCCCN1CCN(c2ccccc2F)CC1)c1ccc2nc(N3CCCCC3)sc2c1	x	i	x	i	x	x
O=C(Nc1nnc(Cc2ccccc2)s1)C1CCN(C(=O)c2cccs2)CC1	x	i	x	i	x	x
Cc1nn(C)c(C(=O)NC2C3CC4CC(C3)CC2C4)c1Cl (centres undefined)	-4%	i	23µM*	i	-16%	15%
O=C(NCCc1cn2ccccc2n1)c1cc(COc2ccc3ncccc3c2)on1	-4%	8.2µM*	0%	u	-28%	u
Cc1ccccc1OCc1nc2ccccc2n1C	4%	i	-65%	i	3%	12%
CCc1cc(=O)oc2cc(C)c(CN3CCCC(C)C3)c(O)c12 (centres undefined)	5%[9.24 µM]	u	0%	i	-15%	23µM*
N#Cc1ccccc1S(=O)(=O)N1CCN(C(=O)C2COc3ccccc3O2)CC1 (centres undefined)	-3%	21µM*	-4%	i	-6%	0%
COC(=O)C1=C(C)Nc2c(c(=O)n(C)c(=O)n2C)C1c1ccncc1 (centres undefined)	-3%	i	-9%	i	-8%	0%
Cn1c(N2CCOCC2)nc2c1c(=O)n(Cc1ccc(Cl)cc1)c(=O)n2C	4%	23µM*	0%	i	3%	13%
COc1ccc(-n2c(=O)c3c(c4cc(OC)ccc4n3C)n(Cc3cc(C)ccc3C)c2=O)cc1	x	u	x	i	x	x
O=C(Nc1cccc(C(F)(F)F)c1)C1CCCN1S(=O)(=O)c1cccc2cccnc12 (centres undefined)	-9%	2.6µM*	-8%	i	-28%	2%
O=C(/C=C\c1ccco1)Nc1nc(-c2ccc3ccccc3c2)cs1	-15%	u	4%	i	-26%	u
CC(C)Cn1cnc2c(c(-c3ccccc3)c(-c3ccccc3)n2Cc2ccco2)c1=N	u	u	u	u	16µM*	u
Cc1cccc(NCc2nc3ccccc3n2C)c1	-1%	u	-10%	i	4%	-8%
Cc1ccc(OCCCCNC(C)(C)C)c([N+](=O)[O-])c1	-2%	23µM*	-18%	i	-1%	-5%

From PubChem
